The source of these data is PubChem BioAssay (Tox21).

Each structure is given as a SMILES string. Values joined by “and” are separate entries in the source; they are usually repeats but may differ in a detail not shown here. Identical values can stand only once. Results filed as inconclusive are left out. Unmarked numbers belong to inactive results. Active and inactive are the calls of the source. Unless noted, the call rests on the fitted dose curve; in most records, active means well fitted curve in the direction sought with a large enough effect in the repeat runs; inconclusive means weak or mixed curves; inactive means no such curve, though single readings can be large; an effect the other way counts as inactive or inconclusive.

The target in test [1] is Luciferin 4-monooxygenase (Photinus pyralis) (UniProt P08659). The experiment in a line: qHTS assay to identify small molecule inhibitors of firefly luciferase (AID 1224835). Further: nearly all actives have a fitted effect of over 25% in size. Further: potency means the concentration at half of the fitted maximal effect. The gist of the method: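 Biochemical qHTS: compounds run as interplate titrations against purified firefly enzyme, with D-luciferin and ATP each at its KM concentration. Light output recorded by CCD imaging.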
On the technique in general: Quantitative high-throughput screening tests each substance at several concentrations.

Test [2] in a line: qHTS assay to identify small molecule agonists of the constitutive androstane receptor (CAR) signaling pathway - cell viability counter screen (AID 1224836). Further: nearly all actives have a fitted effect of over 45% in size. Further: potency means the concentration at half of the fitted maximal effect. The gist of the method: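 Viability read-out: CellTiter-Fluor fluorescence after 23 h compound exposure at 37 C/5% CO2 in double-stable HepG2-CYP2B6-hCAR cells, with PK11195 present at 0.75 uM final; compounds tested in 15-point titration.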

A short description of test [3]: qHTS assay to identify small molecule agonists of the estrogen related receptor signaling pathway with the pleiotropic PPARgamma coactivator (PGC) from Tox21 10K library (AID 1224842). Further: nearly all actives have a fitted effect of over 15% in size. The gist of the method: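 PGC/ERR reporter cell line, 2,000 cells per well, incubated 6 h at 37 C before 23 nL compound in DMSO was added. After 18 h at 37 C, One-Glo luminescence read following 30 min at room temperature.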

Test [4] in a line: qHTS assay to identify small molecule agonists of the hypoxia (HIF-1) signaling pathway - cell viability counter screen (AID 1224844; calls by dose curve; further: nearly all actives have a fitted effect of over 50% in size; further: potency means the concentration at half of the fitted maximal effect). The gist of the method:
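In this counter screen, HRE-bla ME-180 cell viability after 17 hrs of compound exposure at 37C was read by CellTiter-Glo luminescence, multiplexed with the beta-lactamase reporter measurement.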

The target in test [5] is Nuclear receptor subfamily 1 group I member 3 (Homo sapiens) (UniProt Q14994). The experiment in a line: qHTS assay to identify small molecule antagonists of the constitutive androstane receptor (CAR) signaling pathway (AID 1224838). Further: nearly all actives have a fitted effect of over 40% in size. Further: potency means the concentration at half of the fitted maximal effect. The gist of the method:
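Inhibition of CITCO-driven (50 nM final) CYP2B6 reporter expression is measured in HepG2 cells stably carrying hCAR. Fifteen compound concentrations are applied for 24 h at 37 C, followed by luciferase luminescence.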

The target is the same in test [6]. The experiment in a line: qHTS assay to identify small molecule agonists of the constitutive androstane receptor (CAR) signaling pathway (AID 1224839). Further: nearly all actives have a fitted effect of over 15% in size. Further: potency means the concentration at half of the fitted maximal effect. The gist of the method:
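Luminescence read-out (ONE-Glo, 30 min, room temperature) from double-stable HepG2-CYP2B6-hCAR cells exposed 24 h to 15-point compound series in presence of 0.75 uM PK11195 final.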

A short description of test [7]: qHTS assay to identify small molecule antagonists of the estrogen related receptor signaling pathway with the pleiotropic PPARgamma coactivator (PGC) from Tox21 10K library - cell viability counter screen (AID 1224840; active means well fitted cell-killing curve with a large enough effect in the repeat runs, not every such curve was filed as active; further: nearly all actives have a fitted effect of over 40% in size; further: potency means the concentration at half of the fitted maximal effect). The essentials: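 Readout: fluorescence intensity from CellTiter-Fluor after 30 min at 37 C/5% CO2. Preceded by 17.5 h treatment of PGC/ERR cells with DMSO-dissolved compounds, added 6 h post-seeding.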

Test [8] in a line: qHTS assay to identify small molecule antagonists of the constitutive androstane receptor (CAR) signaling pathway - cell viability counter screen (AID 1224837). Further: nearly all actives have a fitted effect of over 45% in size. Further: potency means the concentration at half of the fitted maximal effect. The essentials: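 CITCO at 50 nM final was added alongside compounds (15 concentrations) to double-stable hCAR/CYP2B6-2.2kb HepG2 cells. Following 23 hr at 37 C, cell viability was quantified by CellTiter-Fluor fluorescence intensity.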

In test [9] the target is Thyrotropin receptor (Homo sapiens) (UniProt P16473). The experiment in a line: qHTS assay to identify small molecule agonists of the thyroid stimulating hormone receptor (TSHR) signaling pathway (AID 1224843; calls by dose curve; further: nearly all actives have a fitted effect of over 45% in size; further: potency means the concentration at half of the fitted maximal effect). The gist of the method: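 HEK293/TSHR, 800 cells/well; cpd 30 min RT; add cAMP-d2 + anti-cAMP-cryptate, 1 h RT; fluorescence read on plate reader. 15-pt titration, n=3.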

Test [10] is described as follows: qHTS assay to identify small molecule antagonists of the estrogen related receptor signaling pathway with the pleiotropic PPARgamma coactivator (PGC) from Tox21 10K library (AID 1224841; call rule not given here; further: actives are mostly falling curves and most rising ones were filed inactive; nearly all actives have a fitted effect of over 50% in size; further: potency means the concentration at half of the fitted maximal effect). The gist of the method: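 One-Glo luminescence, measured after half an hour at room temperature, quantified reporter output of PGC/ERR cells. These had been plated at 2,000 per well, incubated 6 h, dosed with compounds in DMSO, then kept 18 h at 37 C.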

Sequence of Nuclear receptor subfamily 1 group I member 3 (Homo sapiens) (Q14994 whole entry, looked up): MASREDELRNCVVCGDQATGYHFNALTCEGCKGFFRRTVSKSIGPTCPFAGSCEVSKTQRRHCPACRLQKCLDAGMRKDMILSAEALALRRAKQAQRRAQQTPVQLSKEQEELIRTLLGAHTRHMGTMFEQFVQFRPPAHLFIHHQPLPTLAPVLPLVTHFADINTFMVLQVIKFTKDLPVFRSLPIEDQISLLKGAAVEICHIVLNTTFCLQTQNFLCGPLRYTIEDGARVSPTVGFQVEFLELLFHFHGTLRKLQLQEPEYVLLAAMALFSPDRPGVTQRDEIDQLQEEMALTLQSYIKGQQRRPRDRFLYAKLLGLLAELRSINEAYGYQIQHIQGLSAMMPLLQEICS
Sequence of Luciferin 4-monooxygenase (Photinus pyralis) (P08659 whole entry, looked up): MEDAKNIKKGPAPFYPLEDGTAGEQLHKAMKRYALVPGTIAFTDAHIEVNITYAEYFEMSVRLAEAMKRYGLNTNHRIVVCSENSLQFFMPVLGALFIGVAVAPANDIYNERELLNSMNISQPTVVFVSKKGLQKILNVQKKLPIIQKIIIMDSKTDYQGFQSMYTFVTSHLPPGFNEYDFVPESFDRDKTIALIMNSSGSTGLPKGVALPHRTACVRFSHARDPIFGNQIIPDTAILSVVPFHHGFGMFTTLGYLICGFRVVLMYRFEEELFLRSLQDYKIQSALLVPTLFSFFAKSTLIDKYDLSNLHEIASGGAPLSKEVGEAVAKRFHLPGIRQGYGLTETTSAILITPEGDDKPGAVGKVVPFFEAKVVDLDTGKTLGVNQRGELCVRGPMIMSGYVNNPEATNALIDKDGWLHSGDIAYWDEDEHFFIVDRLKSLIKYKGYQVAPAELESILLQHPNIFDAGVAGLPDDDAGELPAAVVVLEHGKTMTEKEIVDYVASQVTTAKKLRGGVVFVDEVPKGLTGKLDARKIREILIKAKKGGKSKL
Sequence of Thyrotropin receptor (Homo sapiens) (P16473 whole entry, looked up): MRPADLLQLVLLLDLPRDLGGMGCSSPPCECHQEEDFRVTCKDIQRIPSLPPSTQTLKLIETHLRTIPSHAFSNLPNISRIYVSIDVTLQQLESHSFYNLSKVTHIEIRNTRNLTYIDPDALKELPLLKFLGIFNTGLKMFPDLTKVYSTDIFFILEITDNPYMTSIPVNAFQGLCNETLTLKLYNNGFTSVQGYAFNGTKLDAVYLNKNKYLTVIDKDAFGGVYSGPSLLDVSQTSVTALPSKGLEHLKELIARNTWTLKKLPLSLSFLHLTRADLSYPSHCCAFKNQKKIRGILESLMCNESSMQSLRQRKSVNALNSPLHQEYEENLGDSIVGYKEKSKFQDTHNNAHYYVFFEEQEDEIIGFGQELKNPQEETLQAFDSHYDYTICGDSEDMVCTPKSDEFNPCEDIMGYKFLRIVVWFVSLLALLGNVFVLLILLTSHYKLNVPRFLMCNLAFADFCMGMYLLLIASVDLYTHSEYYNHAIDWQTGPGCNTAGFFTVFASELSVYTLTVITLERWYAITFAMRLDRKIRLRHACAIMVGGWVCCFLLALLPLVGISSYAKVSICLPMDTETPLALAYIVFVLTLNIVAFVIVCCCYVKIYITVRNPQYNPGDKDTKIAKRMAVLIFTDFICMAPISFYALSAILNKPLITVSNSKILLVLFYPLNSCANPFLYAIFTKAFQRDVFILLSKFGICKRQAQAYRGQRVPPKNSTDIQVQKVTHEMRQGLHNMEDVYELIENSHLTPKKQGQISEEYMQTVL

Turning to `Clc1ccc(C(Cn2ccnc2)OCc2c(Cl)cccc2Cl)c(Cl)c1` (stereo not given), the Potency result in test [1], in [2] and in test [3] was “inactive” throughout. Also, the Potency in test [4] was 23.9 µM (active).
`CN(C)c1ccc(N=Nc2ccccc2C(=O)O)cc1`: the Potency in test [1] was 3.17 µM (active); in test [6], 10.9 µM (active); in test [7], 27.3 µM (active). The Potency entry in test [5] was “inactive”.
On to `COCC(=O)O[C@]1(CCN(C)CCCc2nc3ccccc3[nH]2)CCc2cc(F)ccc2[C@@H]1C(C)C`, for which the Potency entry in [1], in test [6] and in test [9] was “inactive” throughout. For the same compound, the Potency in test [8] is 29.8 µM (active); in [5], 29.8 µM (active); in [7], 29.8 µM (active); in test [4] it was 16.9 µM (active).
Turning to `NC1(c2ccc(-c3nc4ccn5c(=O)[nH]nc5c4cc3-c3ccccc3)cc2)CCC1`, the Potency result in test [1], in test [6], in test [3] and in test [9] was “inactive” throughout. Also, the Potency in test [5] is 11.9 µM (active); in test [7], 15 µM (active); in test [4] it was 2.13 µM (active).
Turning to `CCN=c1cc2oc3cc(NCC)c(C)cc3c(-c3ccccc3C(=O)OCC)c-2cc1C`, the Potency entry in test [1], in test [6], in test [7] and in [3] was “inactive” throughout. Further, the Potency in test [5] was 54.3 µM (active) and 54.5 µM (active).
Turning to `O=Cc1ccc(F)cc1`, the Potency result in [1], in test [2], in test [7], in test [9] and in [4] was “inactive” throughout.
Regarding `CC(C)=CC1CC(C)CCO1` (stereo not given), the Potency entry in [1], in test [2], in test [7] and in test [4] was “inactive” throughout.
`CCCOc1sc(C(=O)N2CCC(c3cc(CN)ccc3F)CC2)c(C)c1Br`: the Potency result in test [1], in test [6] and in test [3] was “inactive” each time. In addition, the Potency is 56 µM (active) in [7] and 28.3 µM (active) in test [4].
For the compound `COc1ccc2sc(C(=O)Nc3nnn[nH]3)c(OC(C)C)c2c1`, the Potency result in test [1], in test [6], in test [3] and in test [9] was “inactive” in each case. The Potency in [5] is 27.2 µM (active); in [10], 24.2 µM (active); in [4] it was 24.5 µM (active).
`COC(=O)C1=C(C)NC(C)=C(C(=O)OCCCN2CCC(c3ccccc3)(c3ccccc3)CC2)C1c1cccc([N+](=O)[O-])c1` (stereo not given): the results for the Potency in test [8], in test [7] and in [10] were 23.7 µM (active), 26.6 µM (active) and 10.6 µM (active), respectively.
For the compound `O=Nc1ccc(NO)cc1`, the Potency result in test [2], in test [8], in [5], in test [6], in test [7] and in [10] was “inactive” in each case. Besides, in [3], the Potency result is “inactive”.
As to `CCCCCCCCCCCCCOP(=O)(O)O`, the Potency result in test [2], in [8], in [5], in test [6], in test [7] and in test [10] was “inactive” in each case. Also, the Potency result in test [3] and in test [4] was “inactive” each time.
`Cc1oc(-c2ccccc2)nc1CCOc1ccc(C[C@H](Nc2ccccc2C(=O)c2ccccc2)C(=O)O)cc1`: the Potency result in test [3] and in test [9] was “inactive” throughout.
Consider `CC(C)c1cccc(C(C)C)c1N1C(=O)c2ccc(O)cc2C1=O`, for which the Potency entry in [1], in [7], in test [9] and in [4] was “inactive” in each case.
As to `C=CCCCCCCC=C`, the Potency entry in test [2], in test [8] and in test [7] was “inactive” in each case.
Consider `CNC(=O)c1cc(Oc2ccc(NC(=O)Nc3ccc(Cl)c(C(F)(F)F)c3)cc2)ccn1`, for which the Potency result in test [1], in test [3] and in test [4] was “inactive” each time.
In the case of `O=C(NO)c1ccccc1`, the Potency result in [2], in test [8] and in [7] was “inactive” each time. Further, the Potency in [10] was 18.4 µM (active).
In the case of `CC1(C)C(=O)N(Br)C(=O)N1Br`, the Potency entry in [2], in [8], in [5], in test [7], in test [3] and in test [9] was “inactive” each time. For the same compound, the Potency result in [4] was “inactive”.
For `CCN(CC)CCOc1ccc(C(O)(Cc2ccc(Cl)cc2)c2ccc(C)cc2)cc1` (stereo not given), the Potency entry in test [1] and in [9] was “inactive” throughout.
Turning to `Brc1ccccc1-c1ccccc1`, the Potency result in test [2], in test [5] and in test [7] was “inactive” throughout. The Potency in test [4] was 36.8 µM (active).
With `O=C(Oc1ccccc1)c1cccc(C(=O)Oc2ccccc2)c1`, the Potency entry in test [2], in test [8], in test [5], in test [7] and in [4] was “inactive” throughout.
Consider `CCCCOc1ccc(C(=O)CCN2CCCCC2)cc1`, for which the Potency result in test [5], in test [7] and in test [4] was “inactive” in each case.
Regarding `CN1[C@@H]2CC[C@@H]1CC(OC(=O)C(CO)c1ccccc1)C2` (stereo not given in full), the Potency result in test [2], in test [8], in test [5], in test [7] and in test [4] was “inactive” in each case.
Regarding `CN(C)CCOC(c1ccccc1)c1ccccc1` (tested in a mixture with another compound), the Potency entry in [1] and in test [7] was “inactive” each time.
On to `C=CC(=O)OCC(O)COc1ccccc1` (stereo not given), for which, in test [1], the Potency entry was “inactive”. In addition, the Potency in test [4] is 38.9 µM (active).
`CCCCCCCCCCCCCCNCCO`: the Potency result in [2], in [8], in [5], in [7], in test [9] and in [4] was “inactive” throughout. For the same compound, in [6], the Potency is 8.41 µM (active).
`CNCC[C@H](Oc1cccc2ccccc12)c1cccs1`: the Potency in [2] was 21.1 µM (active); in test [8], 26.6 µM (active); in test [5] it was 29.8 µM (active); in test [10] it was 33.5 µM (active). The Potency result in test [6] and in [3] was “inactive” throughout.
As to `NCCCC(O)(P(=O)(O)O)P(=O)(O)O`, the Potency entry in [2], in test [8], in test [5], in test [7], in test [9] and in test [4] was “inactive” in each case.
As for `CN(C)CCCN1c2ccccc2Sc2ccc(C(F)(F)F)cc21`, the Potency result in test [1], in test [6], in test [9] and in test [4] was “inactive” each time.
For the compound `CC(NCCC(c1ccccc1)c1ccccc1)c1ccccc1` (stereo not given), the Potency entry in test [1], in test [6] and in test [4] was “inactive” throughout.
For the compound `CC(C)OC(=O)c1cc(C(=O)OC(C)C)cc([N+](=O)[O-])c1`, the Potency result in [2], in [8], in test [5], in test [7], in [10] and in [4] was “inactive” in each case. The Potency in [9] is 22.2 µM (active).
Consider `C[C@H]1O[C@@H](O[C@H]2[C@@H](O)C[C@H](O[C@H]3[C@@H](O)C[C@H](O[C@H]4CC[C@@]5(C)[C@H](CC[C@@H]6[C@@H]5C[C@@H](O)[C@]5(C)[C@@H](C7=CC(=O)OC7)CC[C@]65O)C4)O[C@@H]3C)O[C@@H]2C)C[C@H](O)[C@@H]1O`, for which, in test [4], the Potency is 123 nM (active) and 153 nM (active).
As for `CCCCCCCCCC(=O)N(C)C`, the Potency result in test [2], in [8], in [5], in [7], in test [10] and in test [3] was “inactive” throughout. The Potency result in test [9] and in test [4] was “inactive” in each case. Also, the Potency in [6] is 55.3 µM (active).
